Assay results as given in PubChem BioAssay (NCI).
About 79,000 compounds went through this panel and 15% of them were active in at least one assay; those are over-represented in the sample as a whole. A number with no mark means an inactive call. Calls of active or inactive are those of the source. Rule as the data show it: active = growth inhibition above about 70%; inactive = the rest.

Assay: NCI Yeast Anticancer Drug Screen. Data for the mlh1 rad18 strain (AID 175)
Conditions: S. cerevisiae mlh1 rad18 strain growth inhibition; at 50.0 µM (retest, dose inferred, filed as 5.0); hits give high values
In short: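 Genetically defined yeast (DNA repair-deficient) exposed to compounds; growth inhibition determined relative to vehicle.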

SMILES	growth inhibition
CCCNC(=O)OCc1ccc(NCCN(CC)CC)c2c(=O)c3ccccc3sc12	2%
COc1cc(C(c2cc3c(cc2O)OCO3)N2CCCCC2)cc(OC)c1OC (stereo not given)	6%
Cc1cc2c(cc1Cl)Sc1nnc(C)n1S2(=O)=O	75% (active)
O=C(Oc1cccc2cccnc12)c1ccccc1	98% (active)
CCCCCCN(CCCCCC)CCC(=O)c1ccc2cc(Br)c3ccccc3c2c1	84% (active)
Cc1c2cc(Cl)ccc2cc2c1ccc1ccccc12	16%
O=C1OC(CCCl)(c2ccccc2)CC1CN1CCOCC1 (stereo not given)	91% (active)
CCOC(=N)CCCSSc1ccc(N=[N+]=[N-])cc1	99% (active)
Cc1[nH]c2ccccc2c1/C=C1\C(=O)C2CCC1C2 (stereo not given)	80% (active)
O=C(O)c1ccc2c3c(ncnc13)-c1ccccc1C2=O	98% (active)
CCNCCNc1cc(O)c2c(c1O)C(=O)c1ccccc1C2=O	98% (active)
Nc1nc(N)c2nc(CNc3ccc(C(=O)NC(CCC(=O)O)C(=O)O)cc3)cnc2n1 (stereo not given)	-19%
COc1ccccc1OC(=O)Oc1ccccc1OC	-5%
NNC(=O)c1c(SCc2ccccc2)nc2c3ccccc3ccn12	93% (active)
N#CC1Oc2ccccc2N1C(=O)c1ccccc1 (stereo not given)	4%
O=C1C2=Cc3ccccc3CCN2c2ccccc21	2%
Cc1cc([N+](=O)[O-])cc(Cl)c1O	64%
Cc1c(Cl)cccc1N=NC(=O)NNc1cccc(Cl)c1C	98% (active)
CCC[CH2][Sn]1([CH2]CCC)[O]C(=O)CN=Cc2c(ccc3ccccc23)[O]1	67%
Oc1ccc(/C=N/NC(=S)Nc2ccccc2)nc1	78% (active)

SMILES	growth inhibition
CN(C)COC(=S)SCN(C)C	99% (active)
Cc1cc2cc3c(c(C(=O)O)c2o1)C(=O)c1ccc2ccccc2c1C3	99% (active)
O=C1CC(=S)NC(=S)N1	-5%
O=[N+]([O-])c1cc(I)c(O)c(/C=N/NS(=O)(=O)c2ccc(Cl)cc2)c1	4%
CCC1CCC(CC)C1=O (stereo not given)	7%
Cc1cc(O)c2c(c1)C(=O)c1c(c(O)cc(O)c1-c1c(O)cc(O)c3c1C(=O)c1cc(C)cc(O)c1C3=O)C2=O	80% (active)
CCC(=O)Sc1ccccc1C(=O)Nc1ccc(Cl)cc1	65%
COc1cccc(CC2N(S(=O)(=O)c3ccc(C)cc3)CCC23C(=O)Nc2ccccc23)c1OC (stereo not given)	96% (active)
Cc1occc1C(=S)Nc1ccc(Cl)c(C(=O)OCC(C)C)c1	73% (active)
CCOC(=O)c1ccc([N+](=O)[O-])o1	30%
Nc1ccc(S(=O)(=O)O)c2cccc(S(=O)(=O)O)c12	-2%
Cn1c2ccccc2c2nnc(N/N=C/c3ccccn3)nc21	98% (active)
C#CC(NCCC(C)CC(C)(C)C)C(C)C (stereo not given)	-43%
C/C(=N/Nc1ccccc1)C(=O)O	98% (active)
CCCCCCCCCCCCCCOC(=O)C(N)Cc1ccc(O)cc1 (stereo not given)	97% (active)
O=C(Nc1ccc(S(=O)(=O)NC2CCCCC2)cc1)OCc1ccccc1	30%
NC1CCCCC1N.O=S(=O)([O-])CCCN1CCN(CCO)CC1.O=S(=O)([O-])CCCN1CCN(CCO)CC1.[Pt+4]	98% (active)
CCCCCCCNc1ccc2c(cc1=O)C(NC(C)=O)CCc1cc(OC)c(OC)c(OC)c1-2 (stereo not given)	97% (active)
Cc1ccc(NC(=O)c2cc3ccccc3c(N=Nc3cc(S(=O)(=O)O)ccc3O)c2O)c(C)c1	87% (active)
O=C(O)/C(Cl)=C(\Cl)C(=O)Nc1cccc(C(F)(F)F)c1	99% (active)
